Values joined by “and” are separate entries in the source; they are usually repeats but may differ in a detail not shown here. Identical values can stand only once. Results filed as inconclusive are left out. A structure can be active in one record and inactive in another. Active and inactive are the calls of the source. Unless noted, calls come from the whole dose curve; as a rule, active = well fitted curve in the direction sought with a large enough effect; inconclusive = small, poorly fitted or top-dose-only effect, or another doubt; inactive = no such curve, though single readings can be large; an effect the other way counts as inactive or inconclusive.
Legend:
[1] = target: Cytochrome P450 1A2 (Homo sapiens) (UniProt P05177); test: p450-cyp1a2 (AID 410; calls by dose curve; note: potency is the fitted concentration of half-maximal effect;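 for activity change, negative = inhibition: -100% = full effect of reference inhibitor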)
How it was run: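 Inhibition was calculated relative to 57 uM furafylline (full inhibition). The reaction used human CYP1A2 at 20nM with Luciferin-ME at its Km, 100uM, driven by an NADPH-regenerating system for 60 min at room temperature.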

[2] = NFAT Signaling Pathway (AID 444; active = well fitted curve in either direction with a large enough effect, not every such curve was filed as active;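 note: carbachol stimulus at about its EC50 of 1 µM final; % is set by controls: 0 for no effect and ±100 for the full control effect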); settings: Jurkat NFAT-bla M1, carbachol, beta-lactamase ratio, 5 h
How it was run: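 Read-out: CCF4 FRET ratio (460 nm/530 nm) after 1 h RT dye loading, used for %activity and AC50 from titration series. Cells: Jurkat NFAT-β-lactamase/M1 line, treated with compound plus 1 uM carbachol for 5 h, 37 °C.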

[3] = Stat Signaling Pathway (AID 446; active = well fitted curve in either direction with a large enough effect, not every such curve was filed as active;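 note: ME-180 cervical cancer cells given 40 pM IL-6 alongside compound; SIE-controlled beta-lactamase reporter measured as 460/530 nm FRET emission ratio; % is set by controls: 0 for no effect and ±100 for the full control effect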); settings: ME-180 SIE beta-lactamase reporter, IL-6 stimulated, 5 h
How it was run: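 Screening format detects activators and inhibitors alike: ME-180 SIE-bla cells stimulated at 40 pM IL-6 for 5 hrs with compound, then dual-emission beta-lactamase read at 405 nm excitation.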

[4] = target: 3',5'-cyclic-AMP phosphodiesterase 4B (Homo sapiens) (UniProt Q07343); test: qHTS Assay for Inhibitors of PDE-IV (AID 607; active = well fitted activation curve with a large enough effect in the main read-out, with a control signal flat, not every such curve was filed as active; note: % of control where 0% means no effect)
How it was run: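 The readout is membrane depolarisation from a cAMP-sensing CNG channel, detected with a potential dye at ex 535/em 590. Cells were HEK293-derived (endogenous PDE-IV) at 1000 cells/well, titrated up to 22.9 uM final.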

[5] = target: alpha-glucosidase (Oryza sativa, rice) (UniProt Q653V4); test: Counterscreen for Glucocerebrosidase Inhibitors: qHTS Assay for Rice alpha-Glucosidase at pH 5.0 (AID 997);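 note: 0% = full activity with enzyme and -100% = basal without enzyme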
How it was run: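 Rice alpha-glucosidase (4 nM final) with 400 uM 4-methylumbelliferyl-alpha-D-glucopyranoside in citrate buffer pH 5.0, 20 min at room temperature, stopped at pH 10; fluorescence 365/440 nm, compounds 0.7 nM–77 uM, AC50 from Hill fits.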

[6] = qHTS Assay for Lipid Storage Modulators (AID 1519; calls by dose curve); settings: Drosophila S3 cells, BODIPY lipid droplet/cell ratio, laser cytometry, cells loaded with oleic acid
How it was run: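 Cells seeded at 5,000 per well were treated with compounds over a concentration series and loaded with oleic acid (400 uM, as added). Lipid droplet fluorescence (488 nm excitation, 500-530 nm channel) was read by laser-scanning cytometry and normalized to 20 uM Triacsin C.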

[7] = target: ATP-dependent 6-phosphofructokinase (Trypanosoma brucei brucei) (UniProt O15648); test: qHTS Assay to Find Inhibitors of T. brucei phosphofructokinase: hit validation (AID 492961);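 note: luminescence reports ADP formed as PFK phosphorylates fructose-6-phosphate with ATP; % is set by controls: 0 for no effect and ±100 for the full control effect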
How it was run: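 In this biochemical qHTS validation, titrated compounds were tested against 1.25 nM PFK with 0.1 mM ATP and 0.5 mM F6P. Percent activity came from controls lacking or containing enzyme.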

[8] = target: Ubiquitin carboxyl-terminal hydrolase 1 (Homo sapiens) (UniProt O94782); test: Inhibitors of USP1/UAF1: Pilot qHTS (AID 504865);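 note: rhodamine fluorescence freed from ubiquitin-rhodamine substrate followed over time; top concentration of the series differs between compounds; % is set by controls: 0 for no effect and ±100 for the full control effect; nearly all actives have a fitted effect of over 35% in size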
How it was run: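 Deubiquitinase activity followed as kinetic rhodamine fluorescence release from 150 nM Ub-Rho. 1 nM USP1/UAF1 with compound, after 15 min room-temperature preincubation, in HEPES pH 7.8 buffer containing TCEP, EDTA, BSA and Tween-20.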

[9] = target: Luciferin 4-monooxygenase (Photinus pyralis) (UniProt P08659); test: Biochemical firefly luciferase enzyme assay for NPC (AID 624030);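 note: purified P. pyralis luciferase at 10 nM with luciferin and ATP substrate; 0% = DMSO and -100% = full luciferase inhibition by PTC124 control; nearly all actives have a fitted effect of over 70% in size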
How it was run: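 Direct inhibition of firefly luciferase enzyme (10 nM final, 50 mM Tris Acetate) assessed by luminescence within 5 minutes. Percent activity scaled between DMSO and PTC124 positive control, with concentration-effect curves classified by fit quality and response.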

[10] = qHTS profiling for inhibitors of Plasmodium falciparum proliferation (AID 504749);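 note: 0% = DMSO vehicle and full inhibition = artemisinin control; nearly all actives have a fitted effect of over 60% in size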; settings: P. falciparum in erythrocytes, SYBR Green DNA, 72 h
How it was run: (§1)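 Three-day growth assay of blood-stage parasites in erythrocytes (0.3% parasitemia, 2.5% hematocrit) at 37 C, 5% CO2, quantified by SYBR Green DNA staining after overnight detergent lysis.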

AS120 = test: as above; settings: P. falciparum in erythrocytes, SYBR Green DNA, 72 h; series mostly up to 28.7 µM
How it was run: as §1

CP238 = test: as above; settings: P. falciparum in erythrocytes, SYBR Green DNA, 72 h; series mostly up to 12.8 µM
How it was run: as §1

CP250 = test: as above; settings: P. falciparum in erythrocytes, SYBR Green DNA, 72 h; series mostly up to 12.8 µM
How it was run: as §1

CP262 = test: as above; settings: P. falciparum in erythrocytes, SYBR Green DNA, 72 h; series mostly up to 12.8 µM
How it was run: as §1

CP265 = test: as above; settings: P. falciparum in erythrocytes, SYBR Green DNA, 72 h; series mostly up to 12.8 µM
How it was run: as §1

FAB9 = test: as above; settings: P. falciparum in erythrocytes, SYBR Green DNA, 72 h; series mostly up to 12.8 µM
How it was run: as §1

[11] = AP1 Signaling Pathway (AID 357; active = well fitted curve in either direction with a large enough effect, not every such curve was filed as active; note: % is set by controls: 0 for no effect and ±100 for the full control effect); settings: ME-180 (cervical carcinoma) AP-1-bla reporter, EGF-induced, beta-lactamase ratio, 5 h; at 7.69 µM (top of the series) unless noted
How it was run: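 AP-1-bla ME-180 cells with beta-lactamase reporter under AP-1 response element, stimulated with EC50 EGF; compounds titrated, 5 hours at 37 degrees Celsius. CCF4 read at 460/530 nm ratio; positive and negative modulators judged by AC50.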

[12] = target: Glucocorticoid receptor (Homo sapiens) (UniProt P04150); test: GR-GFP Redistribution (AID 450;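 active = compounds whose dose series gives a full or clear partial fitted curve of increased nuclear translocation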; note: potency is the fitted concentration of half-maximal effect); settings: U2OS GR-GFP nuclear translocation, laser cytometry, 2 h
[13] = target: Glucocorticoid receptor (Homo sapiens) (UniProt P04150); test: GR-EFC Redistribution (AID 451; calls by dose curve; note: potency is the fitted concentration of half-maximal effect); settings: CHO-K1 GR-EFC translocation, beta-gal luminescence, 2 h
How it was run: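 Translocation of GR-ED fusion to nuclear EA restores b-gal, read by luminescence after 1 h room-temperature detection. Engineered CHO-K1 biosensor cells, 1,000/well, exposed 2 h at 37 C to titrations up to 46 uM final.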

[14] = target: Mitogen-activated protein kinase 10 (Mus musculus) (UniProt Q61831); test: JNK3 AlphaScreen Assay (AID 530; active = well fitted curve in either direction with a large enough effect, not every such curve was filed as active)
How it was run: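 Room-temperature AlphaScreen kinase assay; pre-activated HepG2 lysate as JNK3 source, biotin-GST-cJun(1-79) substrate, 10 uM ATP, compound 15 min preincubation.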

[15] = measured here: cell count channel max response
[16] = measured here: lipid channel max response
[17] = at 7.69 µM (top of the series) unless noted

Sequence of Cytochrome P450 1A2 (Homo sapiens) (P05177 whole entry, looked up): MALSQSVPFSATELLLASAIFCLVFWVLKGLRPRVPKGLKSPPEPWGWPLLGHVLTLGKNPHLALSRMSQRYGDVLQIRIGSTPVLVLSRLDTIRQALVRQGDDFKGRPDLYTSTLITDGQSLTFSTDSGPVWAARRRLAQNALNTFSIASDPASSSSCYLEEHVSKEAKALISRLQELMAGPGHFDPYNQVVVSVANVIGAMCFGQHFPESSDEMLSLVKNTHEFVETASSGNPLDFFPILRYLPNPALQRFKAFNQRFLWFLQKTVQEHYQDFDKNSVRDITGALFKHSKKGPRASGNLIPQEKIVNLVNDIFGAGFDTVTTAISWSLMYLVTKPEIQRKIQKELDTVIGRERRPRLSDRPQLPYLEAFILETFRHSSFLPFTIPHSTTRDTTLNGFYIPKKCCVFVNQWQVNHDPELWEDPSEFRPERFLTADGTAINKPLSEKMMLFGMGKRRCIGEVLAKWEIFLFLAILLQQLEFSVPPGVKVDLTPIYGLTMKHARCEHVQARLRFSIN
Sequence of ATP-dependent 6-phosphofructokinase (Trypanosoma brucei brucei) (O15648 whole entry, looked up): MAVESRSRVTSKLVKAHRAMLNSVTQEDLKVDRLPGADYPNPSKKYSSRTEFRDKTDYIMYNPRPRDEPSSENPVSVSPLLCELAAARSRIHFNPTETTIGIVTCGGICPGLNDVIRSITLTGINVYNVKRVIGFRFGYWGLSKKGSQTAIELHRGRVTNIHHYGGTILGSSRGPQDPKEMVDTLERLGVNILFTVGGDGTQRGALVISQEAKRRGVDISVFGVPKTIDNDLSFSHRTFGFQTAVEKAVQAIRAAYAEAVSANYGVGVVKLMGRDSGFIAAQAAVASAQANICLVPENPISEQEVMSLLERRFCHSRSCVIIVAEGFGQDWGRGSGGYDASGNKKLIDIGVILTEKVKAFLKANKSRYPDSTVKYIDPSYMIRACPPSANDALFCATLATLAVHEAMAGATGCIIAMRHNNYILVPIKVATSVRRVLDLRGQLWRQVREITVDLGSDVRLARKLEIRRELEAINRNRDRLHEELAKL
Sequence of Luciferin 4-monooxygenase (Photinus pyralis) (P08659 whole entry, looked up): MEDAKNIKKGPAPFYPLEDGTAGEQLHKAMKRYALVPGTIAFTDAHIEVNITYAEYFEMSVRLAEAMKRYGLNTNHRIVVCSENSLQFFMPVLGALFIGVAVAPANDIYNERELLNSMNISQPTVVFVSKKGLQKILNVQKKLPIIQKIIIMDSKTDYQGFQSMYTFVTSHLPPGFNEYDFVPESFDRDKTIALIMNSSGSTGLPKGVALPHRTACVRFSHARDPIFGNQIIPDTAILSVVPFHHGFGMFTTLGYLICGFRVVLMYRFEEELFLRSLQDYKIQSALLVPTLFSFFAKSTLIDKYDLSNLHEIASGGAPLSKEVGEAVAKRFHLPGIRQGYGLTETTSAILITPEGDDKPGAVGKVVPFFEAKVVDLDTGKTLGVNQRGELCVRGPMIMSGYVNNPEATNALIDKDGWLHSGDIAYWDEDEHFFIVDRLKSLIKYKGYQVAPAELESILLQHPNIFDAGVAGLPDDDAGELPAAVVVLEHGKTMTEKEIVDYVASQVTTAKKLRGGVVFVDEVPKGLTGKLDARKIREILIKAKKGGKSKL
Sequence of 3',5'-cyclic-AMP phosphodiesterase 4B (Homo sapiens) (Q07343 whole entry, looked up): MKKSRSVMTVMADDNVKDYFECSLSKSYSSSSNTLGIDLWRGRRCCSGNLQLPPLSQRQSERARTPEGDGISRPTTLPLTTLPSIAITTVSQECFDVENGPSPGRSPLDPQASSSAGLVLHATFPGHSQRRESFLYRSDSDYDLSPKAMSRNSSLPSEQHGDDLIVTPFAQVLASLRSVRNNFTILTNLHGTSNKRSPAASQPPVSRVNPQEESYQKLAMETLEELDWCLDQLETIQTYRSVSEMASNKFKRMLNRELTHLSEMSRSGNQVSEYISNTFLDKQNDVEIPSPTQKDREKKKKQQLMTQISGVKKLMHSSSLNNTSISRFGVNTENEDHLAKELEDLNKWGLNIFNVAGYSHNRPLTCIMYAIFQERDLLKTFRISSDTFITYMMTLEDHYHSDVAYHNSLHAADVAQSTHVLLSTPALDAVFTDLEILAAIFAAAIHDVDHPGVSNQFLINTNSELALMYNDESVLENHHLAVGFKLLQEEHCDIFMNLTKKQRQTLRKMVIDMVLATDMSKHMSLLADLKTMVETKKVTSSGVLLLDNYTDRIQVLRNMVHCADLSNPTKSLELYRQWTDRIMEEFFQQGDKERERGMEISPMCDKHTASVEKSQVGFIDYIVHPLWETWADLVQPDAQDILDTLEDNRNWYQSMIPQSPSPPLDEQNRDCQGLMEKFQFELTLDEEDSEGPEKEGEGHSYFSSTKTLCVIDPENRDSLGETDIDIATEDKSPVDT
Sequence of Glucocorticoid receptor (Homo sapiens) (P04150 whole entry, looked up, the tested form may be a part): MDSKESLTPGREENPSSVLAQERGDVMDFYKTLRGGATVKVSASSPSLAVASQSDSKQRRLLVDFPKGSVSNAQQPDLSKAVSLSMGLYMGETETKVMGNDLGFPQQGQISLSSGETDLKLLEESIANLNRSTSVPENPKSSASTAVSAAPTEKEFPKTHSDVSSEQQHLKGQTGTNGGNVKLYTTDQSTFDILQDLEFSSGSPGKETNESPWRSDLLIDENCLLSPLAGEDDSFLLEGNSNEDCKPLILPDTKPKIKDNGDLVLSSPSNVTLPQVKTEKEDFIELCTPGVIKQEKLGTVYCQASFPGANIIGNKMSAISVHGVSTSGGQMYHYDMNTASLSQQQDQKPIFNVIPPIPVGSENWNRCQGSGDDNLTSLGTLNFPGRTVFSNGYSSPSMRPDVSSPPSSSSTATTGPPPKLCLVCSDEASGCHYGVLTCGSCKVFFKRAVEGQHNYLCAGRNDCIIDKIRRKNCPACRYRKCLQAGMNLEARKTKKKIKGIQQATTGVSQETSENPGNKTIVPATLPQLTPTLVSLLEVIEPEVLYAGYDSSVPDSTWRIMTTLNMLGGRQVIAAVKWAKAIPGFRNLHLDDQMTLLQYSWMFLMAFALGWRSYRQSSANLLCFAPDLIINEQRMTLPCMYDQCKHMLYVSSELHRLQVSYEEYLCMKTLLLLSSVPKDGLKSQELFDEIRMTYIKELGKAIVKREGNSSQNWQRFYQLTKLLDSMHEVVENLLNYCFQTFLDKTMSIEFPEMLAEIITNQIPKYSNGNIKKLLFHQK
Sequence of Ubiquitin carboxyl-terminal hydrolase 1 (Homo sapiens) (O94782 whole entry, looked up): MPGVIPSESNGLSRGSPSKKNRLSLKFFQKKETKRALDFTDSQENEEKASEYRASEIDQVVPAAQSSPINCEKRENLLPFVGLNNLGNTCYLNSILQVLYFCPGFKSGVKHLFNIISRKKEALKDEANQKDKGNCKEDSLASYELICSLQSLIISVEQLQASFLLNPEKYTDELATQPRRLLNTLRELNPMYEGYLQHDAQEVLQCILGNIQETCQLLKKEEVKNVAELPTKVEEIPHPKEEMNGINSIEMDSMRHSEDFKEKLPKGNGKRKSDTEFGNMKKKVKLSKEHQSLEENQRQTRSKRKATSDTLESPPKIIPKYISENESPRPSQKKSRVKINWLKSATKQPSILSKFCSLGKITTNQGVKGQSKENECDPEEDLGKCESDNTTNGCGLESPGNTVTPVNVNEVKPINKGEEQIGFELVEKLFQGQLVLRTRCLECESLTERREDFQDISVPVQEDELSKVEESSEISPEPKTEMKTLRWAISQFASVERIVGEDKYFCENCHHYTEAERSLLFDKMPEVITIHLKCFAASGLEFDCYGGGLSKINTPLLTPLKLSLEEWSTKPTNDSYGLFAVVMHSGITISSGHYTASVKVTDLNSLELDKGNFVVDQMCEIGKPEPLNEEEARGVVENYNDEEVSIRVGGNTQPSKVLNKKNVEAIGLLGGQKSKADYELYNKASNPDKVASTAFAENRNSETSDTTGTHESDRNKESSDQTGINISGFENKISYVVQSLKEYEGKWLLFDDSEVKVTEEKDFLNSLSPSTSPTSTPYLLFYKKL

N[C@@H](CO)C(=O)NNCc1ccc(O)c(O)c1O
-4.75%: max response [6, 15]
inactive: Potency [1] | activity change, negative = inhibition ([2]; at 17.2 µM (top of the series)) -8.03% | activity change, negative = inhibition ([2]; at 38 µM (top of the series)) -7.62% | activity, negative = inhibition ([3]; at 17.2 µM (top of the series)) -0.902% | activity, negative = inhibition ([3]; at 38 µM (top of the series)) 4.31% | Potency [4] | outcome [5] | activity change, negative = inhibition ([6]; at 25.7 µM (top of the series)) -1.23% | outcome [7] | Potency [8] | outcome [9] | activity, negative = inhibition ([10]; at 28.7 µM (top of the series), parasite line A) 21.9% | activity, negative = inhibition ([10]; at 28.7 µM (top of the series), parasite line B) 19.7% | Potency (AS120) | Potency (CP238) | Potency (CP250) | Potency (CP262) | Potency (CP265) | Potency (FAB9)
-6.43%: max response [6, 16]

O=C(O)[C@H]1CCCN(CCC=C(c2ccccc2)c2ccccc2)C1
-22.7%: max response [6, 15]
inactive and 31.6 µM (active): Potency [1]
inactive: activity change, negative = inhibition [11] 3.95% [at 38 µM] | activity change, negative = inhibition [2, 17] -15.6% [at 38 µM] | activity, negative = inhibition [3, 17] 26.3% [at 38 µM] | Potency [12] > 46 µM | Potency [13] > 46 µM | Potency [14] | Potency [4] | outcome [5] | activity change, negative = inhibition ([6]; at 57.5 µM (top of the series)) -4.66%
-26.7%: max response [6, 16]

NS(=O)(=O)c1cc([C@@]2(O)NC(=O)c3ccccc32)ccc1Cl
inactive: activity change, negative = inhibition [11] -7.43% [at 17.2 µM] | Potency [1] | activity change, negative = inhibition [2, 17] -15.2% [at 17.2 µM] | activity, negative = inhibition [3, 17] 1.16% [at 17.2 µM] | Potency [12] > 20.6 µM | Potency [13] > 20.6 µM | Potency [14] | Potency [4] | activity change, negative = inhibition ([6]; at 25.7 µM (top of the series)) -1.2% | outcome [7] | outcome [9] | activity, negative = inhibition ([10]; at 12.8 µM (top of the series), parasite line A) -2.59% | activity, negative = inhibition ([10]; at 12.8 µM (top of the series), parasite line B) 2.66% | Potency (AS120) | Potency (CP238) | Potency (CP250) | Potency (CP262) | Potency (CP265) | Potency (FAB9)
-14.5%: max response [6, 16]
-12.6%: max response [6, 15]

C[C@H]1NC(=O)NC1=O
-1.48%: max response [6, 16]
-2.21%: max response [6, 15]
inactive: activity change, negative = inhibition [11] 18% [at 17.2 µM] and -9.42% [at 17.2 µM] | Potency [1] | activity change, negative = inhibition [2, 17] -10.2% [at 17.2 µM] and -1.97% [at 17.2 µM] | activity, negative = inhibition [3, 17] -29.7% [at 17.2 µM] and -2.24% [at 17.2 µM] | Potency [12] > 20.6 µM | Potency [13] > 20.6 µM | Potency [14] | Potency [4] | activity change, negative = inhibition ([6]; at 25.7 µM (top of the series)) -0.728%

C[C@@H](C(=O)O)c1cccc(C(=O)c2ccccc2)c1
10.1%: max response [6, 16]
inactive: activity change, negative = inhibition ([2]; at 17.2 µM (top of the series)) 5.64% | activity change, negative = inhibition ([2]; at 38 µM (top of the series)) 19.5% | activity, negative = inhibition ([3]; at 17.2 µM (top of the series)) 6.92% | activity, negative = inhibition ([3]; at 38 µM (top of the series)) 4.82% | Potency [14] | Potency [4] | outcome [5] | activity change, negative = inhibition ([6]; at 25.7 µM (top of the series)) -0.218% | outcome [7] | Potency [8] | outcome [9]
11.1%: max response [6, 15]
